Results as given in PubChem BioAssay AID1159580 (chemical genetic matrix, 2015).
The whole screen tested about 5,500 compounds, of which about 2,000 (36%) were called active. Roughly 18% stayed inconclusive and do not appear here. Rule as the data show it: active = normalized growth mostly below about 0.91 (no sharp cut-off); inconclusive = no clear call, values can overlap the other calls; inactive = mostly above about 0.92. Some of the results follow.

Experiment: chemical genetic growth profiling, strain panel (AID 1159580);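 also: tested at 20 µM; growth read once vehicle control cultures reached saturation at 30 °C; 1 = growth at the plate median or of vehicle wells; lower values mean less growth of the strain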
Settings: S. cerevisiae deletion strains, growth OD

Measured: normalized growth

CC12C(=O)OC(=O)C1(C)C1CCC2O1 (stereo unspecified)
active: locus YNL175C, strain NOP13, active compounds read low 0.887 | locus YNL197C, strain WHI3, active compounds read low 0.879 | locus YNL224C, strain SQS1, active compounds read low 0.911 | locus YOR083W, strain WHI5 (second series), active compounds read low 0.85
inactive: locus YAL040C, strain CLN3, active compounds read low 0.905 | locus YCL061C, strain MRC1 (second series), active compounds read low 0.975 | locus YER002W, strain NOP16, active compounds read low 0.925 | locus YJR075W, strain HOC1, active compounds read low 1.04 | locus YNL128W, strain TEP1, active compounds read low 0.954 | locus YPL055C, strain LGE1, active compounds read low 1.05 | locus YPL241C, strain CIN2, active compounds read low 0.967

N[C@@H](CCC(=O)N[C@@H](CCSC(CC(=O)O)C(=O)O)C(=O)NCC(=O)O)C(=O)O (stereo partly specified)
inactive: locus YAL021C, strain ccr4, active compounds read low 0.991 | locus YAL026C, strain drs2, active compounds read low 1 | locus YAL030W, strain snc1, active compounds read low 0.992 | locus YBL061C, strain skt5, active compounds read low 0.989 | locus YBR009C, strain hhf1, active compounds read low 1.03 | locus YBR023C, strain chs3, active compounds read low 0.987 | locus YBR171W, strain sec66, active compounds read low 0.988 | locus YBR231C, strain swc5, active compounds read low 0.993 | locus YBR279W, strain paf1, active compounds read low 0.996 | locus YCL011C, strain gbp2, active compounds read low 0.995 | locus YCL016C, strain dcc1, active compounds read low 0.988 | locus YCL061C, strain MRC1, active compounds read low 1 | locus YCL069W, strain vba3, active compounds read low 0.997 | locus YCR088W, strain abp1, active compounds read low 0.988 | locus YDL005C, strain med2, active compounds read low 0.99 | locus YDL040C, strain nat1, active compounds read low 0.997 | locus YDR001C, strain nth1, active compounds read low 0.994 | locus YDR069C, strain doa4, active compounds read low 0.987 | locus YDR137W, strain rgp1, active compounds read low 0.987 | locus YDR159W, strain sac3, active compounds read low 0.996 | locus YDR195W, strain ref2 0.97 | locus YDR297W, strain sur2, active compounds read low 0.981 | locus YDR334W, strain swr1, active compounds read low 1 | locus YDR335W, strain msn5, active compounds read low 0.996 | locus YDR392W, strain spt3, active compounds read low 1.01 | locus YEL003W, strain gim4, active compounds read low 1.01 | locus YEL037C, strain rad23, active compounds read low 0.994 | locus YEL061C, strain CIN8 (second series), active compounds read low 0.998 | locus YER015W, strain faa2, active compounds read low 0.993 | locus YER016W, strain bim1, active compounds read low 0.978 | locus YER111C, strain swi4, active compounds read low 0.998 | locus YER155C, strain BEM2 (second series), active compounds read low 1.01 | locus YFR010W, strain ubp6, active compounds read low 1.02 | locus YGL167C, strain pmr1, active compounds read low 0.997 | locus YGL173C, strain kem1, active compounds read low 1.01 | locus YGL227W, strain vid30, active compounds read low 0.999 | locus YGL240W, strain doc1, active compounds read low 0.999 | locus YGL253W, strain hxk2, active compounds read low 0.991 | locus YHR013C, strain ard1, active compounds read low 1 | locus YHR027C, strain rpn1, active compounds read low 0.994 | locus YHR030C, strain SLT2, active compounds read low 0.999 | locus YHR079C, strain IRE1, active compounds read low 0.988 | locus YHR142W, strain chs7, active compounds read low 1 | locus YJL092W, strain hpr5, active compounds read low 1 | locus YJL095W, strain BCK1 (second series), active compounds read low 1.02 | locus YJL095W, strain BCK1, active compounds read low 1.01 | locus YJL115W, strain asf1, active compounds read low 1.01 | locus YJL129C, strain trk1, active compounds read low 0.99 | locus YJL154C, strain vps35, active compounds read low 0.992 | locus YJL164C, strain tpk1, active compounds read low 1.01 | locus YJL166W, strain qcr8, active compounds read low 0.994 | locus YJL187C, strain SWE1, active compounds read low 0.992 | locus YJR066W, strain TOR1, active compounds read low 0.997 | locus YKL160W, strain elf1, active compounds read low 0.984 | locus YKR026C, strain gcn3, active compounds read low 0.993 | locus YKR091W, strain srl3, active compounds read low 1 | locus YLL001W, strain dnm1, active compounds read low 1.01 | locus YLL026W, active compounds read low 1 | locus YLL041C, strain sdh2, active compounds read low 1.01 | locus YLR027C, strain aat2, active compounds read low 0.996 | locus YLR113W, strain HOG1, active compounds read low 1 | locus YLR221C, strain rsa3, active compounds read low 1.01 | locus YLR258W, strain gsy2, active compounds read low 1.01 | locus YLR262C, strain YPT6 (second series), active compounds read low 0.992 | locus YLR320W, strain mms22, active compounds read low 1.01 | locus YLR342W, strain FKS1, active compounds read low 0.99 | locus YLR357W, strain rsc2, active compounds read low 0.996 | locus YLR370C, strain arc18, active compounds read low 0.997 | locus YLR384C, strain iki3, active compounds read low 0.964 | locus YML120C, strain ndi1, active compounds read low 0.993 | locus YMR058W, strain fet3, active compounds read low 0.991 | locus YMR125W, strain sto1, active compounds read low 1.01 | locus YMR129W, active compounds read low 0.99 | locus YMR205C, strain PFK2, active compounds read low 1 | locus YMR231W, strain pep5, active compounds read low 0.995 | locus YNL071W, strain lat1, active compounds read low 1.01 | locus YNL183C, strain NPR1, active compounds read low 0.937 | locus YNL209W, strain ssb2, active compounds read low 0.981 | locus YNL248C, strain rpa49, active compounds read low 1.02 | locus YNL322C, strain KRE1 (second series), active compounds read low 0.979 | locus YNR049C, strain mso1, active compounds read low 0.997 | locus YOR001W, strain rrp6, active compounds read low 1.02 | locus YOR070C, strain gyp1, active compounds read low 0.999 | locus YOR080W, strain dia2, active compounds read low 0.982 | locus YOR083W, strain WHI5, active compounds read low 0.985 | locus YOR106W, strain vam3, active compounds read low 0.976 | locus YOR231W, strain MKK1, active compounds read low 0.991 | locus YOR265W, strain rbl2, active compounds read low 0.998 | locus YOR270C, strain vph1, active compounds read low 1.07 | locus YOR290C, strain snf2, active compounds read low 0.994 | locus YPL051W, strain arl3, active compounds read low 1 | locus YPL078C, strain atp4, active compounds read low 0.986 | locus YPL106C, strain sse1, active compounds read low 0.971 | locus YPL240C, strain hsp82, active compounds read low 1.01 | locus YPL256C, strain CLN2, active compounds read low 0.988
